Results published in PubChem BioAssay (NCI).
This is part of a sample that, as a whole, favours compounds with a hit. Of some 79,000 tested, about 15% had one in any assay. Unmarked numbers belong to inactive results. Calls of active or inactive are those of the source. No stated cut-off is given here; in the data, active means growth inhibition above about 70%; inactive means the rest.

Key:
[1] = NCI Yeast Anticancer Drug Screen. Data for the rad50 strain (AID 155);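 further: 0% = growth of vehicle-only cultures of the same strain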; details: S. cerevisiae rad50 strain growth inhibition; at 50.0 µM; active compounds read high
In short: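 Vehicle-treated cultures provide the reference for the growth inhibition reported for compound-exposed, repair-deficient yeast.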

[2] = NCI Yeast Anticancer Drug Screen. Data for the mec2-1 strain (AID 157); details: S. cerevisiae mec2-1 strain, at 50.0 µM, active compounds read high
In short: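 Test agents were screened against the mec2-1 yeast strain, with defined DNA repair or cell cycle alteration. Growth was scored as inhibition against vehicle-only controls.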

[3] = NCI Yeast Anticancer Drug Screen. Data for the sgs1 mgt1 strain (AID 161);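 further: 0% = growth of cultures given vehicle only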; details: S. cerevisiae sgs1 mgt1 strain, at 50.0 µM, active compounds read high
In short: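 Read-out: growth inhibition vs vehicle controls. Cells: mutant yeast strain deficient in DNA damage repair.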

[4] = NCI Yeast Anticancer Drug Screen. Data for the cln2 rad14 strain (AID 165);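 further: 0% = growth equal to vehicle treated cultures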; details: S. cerevisiae cln2 rad14 strain, at 50.0 µM, active compounds read high
In short: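 Growth of compound-exposed yeast (cln2 rad14 genotype) measured and expressed as inhibition relative to vehicle.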

[5] = NCI Yeast Anticancer Drug Screen. Data for the bub3 strain (AID 167); details: S. cerevisiae bub3 mutant strain, at 50.0 µM, active compounds read high
In short: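 Mutant yeast screening strain plus compound; vehicle-treated cultures serve as the 0% inhibition reference.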

[6] = NCI Yeast Anticancer Drug Screen. Data for the mlh1 rad18 strain (AID 175); details: S. cerevisiae mlh1 rad18 strain growth inhibition; at 50.0 µM; active compounds read high
In short: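 In this whole-cell yeast screen, a strain with altered DNA damage repair is challenged with compound, and its growth is measured against matched vehicle-treated controls.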

Compound	growth inhibition [1]	growth inhibition [2]	growth inhibition [3]	growth inhibition [4] [%]	growth inhibition [5]	growth inhibition [6]
NS(=O)(=O)c1ccc(NC(=O)/C=C\C(=O)O)cc1	-15.6%	-27.2%	17.1%	-1.4	-4.2%	-9.6%
CN1Cc2ccccc2-c2ccccc2C1	4.35%	1.8%	-5.95%	-32.8	4.7%	-2%
O=C(NC(Cc1ccccc1)C(=O)NNc1ccccc1Cl)OCc1ccccc1 (stereo unspecified)	92.4% (active)	86.3% (active)	94.7% (active)	55.5	80% (active)	89.5% (active)
CCCCCCCCCCCCCCCCCC(=O)CCCCCCCCCCCCCCCCC	-17.3%	-21.7%	-6.65%	13.8	-6.2%	-16.7%
CC(=O)NC1CCCC(CC2CCCCC2)C1 (stereo unspecified)	18.4%	0.45%	-7.8%	-56	17.6%	-14.9%
CC(c1ccccc1)C1CC(=O)N(C)C1=O (stereo unspecified)	7.85%	-15%	0.45%	-19.9	-23.8%	2.35%
O=[N+]([O-])c1ccccc1S(=O)(=O)N(CCCCCN(S(=O)(=O)c1ccccc1[N+](=O)[O-])S(=O)(=O)c1ccccc1[N+](=O)[O-])S(=O)(=O)c1ccccc1[N+](=O)[O-]	-5.75%	-5.95%	10.8%	20.6	-27.9%	-11.4%
COc1ccc(/C=C/C(=O)c2sc(N)nc2C)cc1	26.5%	-5.55%	-0.4%	24.6	3.95%	13.6%
CC(=O)OCC1OC(Oc2cccc(C=C(C(C)=O)C(C)=O)c2)C(OC(C)=O)C(OC(C)=O)C1OC(C)=O (stereo unspecified)	9.25%	3.25%	6.65%	5.3	0.65%	30.7%
CCCOC(=O)c1c(C)c(C)cc(C)c1C	5.9%	1.75%	14.6%	11.8	-1.3%	-12.3%
CSC1(C)C(=O)Nc2cc([N+](=O)[O-])ccc21 (stereo unspecified)	1.7%	-11.1%	0.6%	-14.2	-32.5%	-5.55%
CCOC(=O)c1cnc2cc3c(cc2c1Nc1cccc(C)c1C)OCO3	-9.9%	-7.35%	-16.4%	-13	3.5%	-6.6%
COc1ccc(C(=O)C[C@H]2CCC[C@@H](CC(=O)c3ccc(OC)cc3)N2C)cc1	14.4%	5.05%	5.05%	12	0.25%	8.1%
COC(=O)N/N=C/c1ccc(C)cc1	-4.1%	-8.05%	-10%	-37.9	-3.9%	-4.1%
CC(=O)NN	-5.25%	0.45%	-0.8%	-1.65	11.5%	-16.1%
COc1ccc2[nH]cc(CC(NC(C)=O)C(=O)O)c2c1 (stereo unspecified)	1.75%	-0.9%	1.55%	-0.5	3.85%	-1.25%
[N-]=[N+]=N[Si](c1ccccc1)(c1ccccc1)c1ccccc1	-17.1%	-11.4%	2.35%	7.6	-7.7%	7.25%
CC1CC(C)CN(S(=O)(=O)c2cc(Cl)c(Oc3ccc([N+](=O)[O-])cc3Cl)c(Cl)c2)C1 (stereo unspecified)	7.8%	-28.3%	3.75%	34.4	-11.3%	-2.45%
O=C(NC[N+]12CCO[B-]1(c1ccc(Cl)cc1)OCC2)c1ccccc1O (stereo unspecified)	19.2%	0.25%	24.1%	25	24%	56.3%
Cc1ccc(NC(=S)N2CCCCC2C)cc1C (stereo unspecified)	17.9%	11.7%	12.7%	3.1	16.6%	-6.15%
O=C(O)c1c(Cl)ccc([N+](=O)[O-])c1Cl	-4.45%	-24.2%	-8.95%	8.8	-10.6%	-1.45%
